Where “and” joins values, the source holds several entries; their conditions need not be identical. Equal entries are not always repeated. Inconclusive results are not listed. Where a structure was tested more than once in an assay, its records may differ in their call. Calls of active or inactive are those of the source. How the source made its calls, unless noted: active means hit-call score of the fitted dose curve at least 0.9, where 1 is the maximum; inactive means score below 0.9.
What was measured:
[1] = read-out: Monokine induced gamma interferon (MIG), CXCL9 (gene 4283); experiment: BSK_3C_MIG: BioMAP Diversity Plus: 3C Assay for Monokine induced gamma interferon (MIG) Biomarker Activity (AID 2283021); conditions: primary human endothelial cells (HUVEC); actives raise or lower the signal;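 on AC50: MIG protein level measured by immunoassay in the treated endothelial cultures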
In short: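 HUVEC primary endothelial cultures dosed with chemical; MIG quantified by ELISA at 24 h. Data fitted bidirectionally against DMSO control, with parallel SRB total-protein staining for cytotoxicity.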

[2] = molecular target: human Vitamin D Receptor (VDR), VDR (gene 7421) (UniProt P11473); experiment: ATG_VDR_TRANS: Attagene TRANS-FACTORIAL HepG2 Assay for human Vitamin D Receptor (VDR) (AID 2283022; active means hit-call score of the fitted dose curve at least 0.9, where 1 is the maximum)
In short: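 RT-PCR/capillary electrophoresis read-out of reporter mRNA induction in transiently transfected HepG2; 24 h dosing; chimeric NR-Gal4 (TRANS format); gain-of-signal fit against DMSO baseline.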

[3] = BSK_3C_SRB: Viability Assessment in the BioMAP Diversity Plus: 3C Assay (AID 2283023); conditions: primary human endothelial cells (HUVEC);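 further: cells read 24 h after compound dosing; fitted both ways against DMSO so a hit may be signal rise or drop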
In short: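 HUVEC, 24 h post-dose; 10% TCA fix, 0.1% SRB stain, A560 nm. Bidirectional curve fit vs DMSO negative control.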

[4] = read-out: Matrix Metallopeptidase 1 (MMP1), MMP1 (gene 4312); experiment: BSK_BE3C_MMP1: BioMAP Diversity Plus: BE3C Assay for Matrix Metallopeptidase 1 (MMP1) Biomarker Activity (AID 2283024); conditions: primary human bronchial epithelial cells; actives raise or lower the signal
In short: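 Human primary bronchial epithelial cells (BE3C system) dosed for 24 h; MMP-1 quantified by ELISA. Bidirectional fit against DMSO; cytotoxicity tracked in parallel cultures by SRB total-protein staining.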

[5] = read-out: Pselectin, SELP (gene 6403); experiment: BSK_4H_Pselectin: BioMAP Diversity Plus: 4H Assay for Pselectin Biomarker Activity (AID 2283026); conditions: primary human endothelial cells (HUVEC); actives raise or lower the signal
In short: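 Primary human umbilical vein endothelial cells were treated 24 h, and cell-surface P-selectin was then quantified by ELISA. Bidirectional fit versus DMSO; cytotoxicity checked in parallel cultures by SRB total-protein staining.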

[6] = BSK_4H_SRB: Viability Assessment in the BioMAP Diversity Plus: 4H Assay (AID 2283027); conditions: primary human endothelial cells (HUVEC);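 further: cells exposed to compound for 24 h before staining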;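 on AC50: curves fitted both ways versus DMSO so AC50 may be loss or gain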
In short: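 Human umbilical vein endothelial cells were dosed with chemical and, after 24 h, fixed with 10% TCA, stained with 0.1% sulforhodamine B, and read at 560 nm to give total protein as a cytotoxicity measure. Bidirectional fitting relative to DMSO control.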

[7] = BSK_BE3C_SRB: Viability Assessment in the BioMAP Diversity Plus: BE3C Assay (AID 2283028); conditions: primary human bronchial epithelial cells;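 on AC50: fitted both ways so AC50 may mark signal gain or loss versus DMSO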
In short: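 Primary human bronchial epithelium; chemical dosing, 24 h; 10% TCA fix, 0.1% SRB stain, A560; bidirectional fit vs DMSO baseline.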

[8] = read-out: Thrombomodulin, THBD (gene 7056); experiment: BSK_3C_Thrombomodulin: BioMAP Diversity Plus: 3C Assay for Thrombomodulin Biomarker Activity (AID 2283029); conditions: primary human endothelial cells (HUVEC); actives raise or lower the signal
In short: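 Human umbilical vein endothelial cells were exposed to chemicals for 24 h; cell-surface thrombomodulin quantified by ELISA, with bidirectional fitting against DMSO baseline.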

[9] = read-out: Urokinase-type plasminogen activator receptor (uPAR), PLAUR (gene 5329); experiment: BSK_4H_uPAR: BioMAP Diversity Plus: 4H Assay for Urokinase-type plasminogen activator receptor (uPAR) Biomarker Activity (AID 2283030); conditions: primary human endothelial cells (HUVEC); actives raise or lower the signal
In short: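 HUVEC, 24 h post-dose; uPAR by ELISA; bidirectional fit vs DMSO baseline.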

[10] = BSK_3C_Vis: BioMAP Diversity Plus: 3C Assay for Morphology Visualization (AID 2283025); conditions: primary human endothelial cells (HUVEC);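 further: fitted both ways so gain or loss versus DMSO counts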
In short: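 Human umbilical vein endothelial cell morphology was inspected by light microscopy 24 h after chemical dosing; scored bidirectionally relative to DMSO.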

Sequence of human Vitamin D Receptor (VDR), VDR (gene 7421) (P11473 whole entry, looked up, the tested form may be a part): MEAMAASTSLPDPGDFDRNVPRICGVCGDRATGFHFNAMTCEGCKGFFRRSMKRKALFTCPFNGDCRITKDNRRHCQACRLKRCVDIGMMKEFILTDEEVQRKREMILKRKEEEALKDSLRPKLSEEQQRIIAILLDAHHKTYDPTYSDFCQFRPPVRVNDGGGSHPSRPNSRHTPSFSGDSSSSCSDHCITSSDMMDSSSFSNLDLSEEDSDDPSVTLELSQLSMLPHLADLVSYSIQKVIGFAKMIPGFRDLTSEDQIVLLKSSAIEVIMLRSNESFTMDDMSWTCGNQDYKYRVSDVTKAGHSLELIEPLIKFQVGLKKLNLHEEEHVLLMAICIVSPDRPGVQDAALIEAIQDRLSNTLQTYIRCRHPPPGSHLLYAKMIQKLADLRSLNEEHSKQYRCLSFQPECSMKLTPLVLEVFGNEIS

| Compound | outcome [1] | outcome [2] | outcome [3] | AC50 [4] | outcome [5] | outcome [6] | AC50 [7] | outcome [8] | outcome [9] | AC50 [1] | AC50 [3] | outcome [4] | AC50 [5] | AC50 [6] | AC50 [9] | AC50 [8] | AC50 [2] | outcome [10] | outcome [7] |
| --- | --- | --- | --- | --- | --- | --- | --- | --- | --- | --- | --- | --- | --- | --- | --- | --- | --- | --- | --- |
| CCCCCCCCCCCCc1ccccc1S(=O)(=O)O | inactive | inactive | inactive | 28.8 µM (active) | inactive | inactive | 7.1 µM (active) | inactive | inactive | – | – | – | – | – | – | – | – | – | – |
| Cc1oc(-c2ccccc2)nc1CCOc1ccc(C[C@H](Nc2ccccc2C(=O)c2ccccc2)C(=O)O)cc1 | – | inactive | – | – | – | – | 5.13 µM (active) | inactive | – | 36.8 µM (active) | 14.9 µM (active) | inactive | 32.9 µM (active) | 15.1 µM (active) | 15.6 µM (active) | – | – | – | – |
| CCCOc1sc(C(=O)N2CCC(c3cc(CN)ccc3F)CC2)c(C)c1Br | – | inactive | – | 11.1 µM (active) | – | – | 4.93 µM (active) | – | – | 11.1 µM (active) | 5 µM (active) | – | 6.2 µM (active) | 5.82 µM (active) | 6.64 µM (active) | 4.5 µM (active) | – | – | – |
| CCC(=C(c1ccc(O)cc1)c1ccc(OCCN(C)C)cc1)c1ccccc1 | – | inactive | – | 12.2 µM (active) | – | – | 9.32 µM (active) | – | – | 11.1 µM (active) | 9.01 µM (active) | – | 6.16 µM (active) | 8.19 µM (active) | 7.41 µM (active) | 12.8 µM (active) | 11.6 µM (active) | – | – |
| NC(=O)N(O)[C@@H]1C=C[C@H](Oc2cccc(Oc3ccc(F)cc3)c2)C1 | inactive | inactive | – | – | inactive | inactive | – | inactive | inactive | – | 9.5 µM (active) | inactive | – | – | – | – | – | inactive | inactive |
| c1ccc2c(c1)Cc1ccccc1-2 | inactive | inactive | inactive | – | inactive | inactive | – | inactive | inactive | – | – | inactive | – | – | – | – | – | – | inactive |
| OC1CCCCC1 | inactive | inactive | inactive | – | inactive | inactive | – | inactive | inactive | – | – | inactive | – | – | – | – | – | inactive | inactive |
| C[C@@H]1C[C@H]2[C@@H]3CCC4=CC(=O)C=C[C@]4(C)[C@@]3(F)[C@@H](O)C[C@]2(C)[C@@]1(O)C(=O)COP(=O)(O)O | inactive | inactive | inactive | 0.1 µM (active) | inactive | inactive | – | inactive | inactive | – | – | inactive | – | – | – | – | – | – | inactive |
| OCCC(F)(F)C(F)(F)C(F)(F)C(F)(F)C(F)(F)C(F)(F)C(F)(F)C(F)(F)F | inactive | inactive | inactive | 48 µM (active) | inactive | inactive | 22.8 µM (active) and 20 µM (active) | inactive | inactive | 48.6 µM (active) | 29.1 µM (active) and 19 µM (active) | inactive | 14.5 µM (active) and 13.5 µM (active) | 18.2 µM (active) and 15.6 µM (active) | 39.7 µM (active) and 27.8 µM (active) | – | 100 µM (active) | – | inactive |
| ClC1=C(Cl)C(Cl)(Cl)C(Cl)=C1Cl | – | inactive | – | 10.7 µM (active) | – | – | 6.99 µM (active) | – | – | 10.5 µM (active) | 5.75 µM (active) | – | 5.42 µM (active) | 6.82 µM (active) | 5.91 µM (active) | 10.3 µM (active) | – | – | – |
| COC(=O)CCCCC(=O)OC | inactive | inactive | inactive | – | inactive | inactive | – | inactive | inactive | – | – | inactive | – | – | – | – | – | – | inactive |
| CCc1ccc(CCOc2ccc(CC3SC(=O)NC3=O)cc2)nc1 (centres undefined) | inactive | inactive | inactive | – | inactive | inactive | – | inactive | inactive | – | – | inactive | – | – | – | – | – | – | inactive |
| CCCCCCCC(=O)O | inactive | inactive | inactive | – | inactive | inactive | – | inactive | inactive | – | – | inactive | – | – | – | – | – | – | inactive |
| C=C(C)C(=O)OCCC(F)(F)C(F)(F)C(F)(F)C(F)(F)C(F)(F)C(F)(F)F | inactive | inactive | inactive | – | inactive | inactive | – | inactive | inactive | – | – | inactive | – | 20 µM (active) | – | – | – | inactive | inactive |
| Oc1cc2ccccc2c2ccccc12 | – | inactive | – | 27.9 µM (active) | – | – | 28.8 µM (active) | – | – | 11.3 µM (active) | 15.4 µM (active) | – | 9.99 µM (active) | 16.6 µM (active) | 13.2 µM (active) | 9.55 µM (active) | – | – | – |

Source: PubChem BioAssay (EPA / NIEHS)
